A selection: hits, their analogues and other compounds. The true share with any hit is near 6.3%.
HepG2 tox = HepG2 cytotoxicity, counter-screen for TGF-b inhibitors. HepG2 CAGA-GFP viability, ATP luminescence, 18 h. Potency, µM (doses to about 46.1 µM), usual class: cytotoxic. hit rate 0.76% among 410,000
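HepG2 CAGA-GFP cells (1000/well, DMEM with 1% FBS) received compound, then TGF-beta at 500 pg/mL final, and were incubated 18 hours at 37 degrees C. Viability was read by CellTiter-Glo luminescence. Media-only wells were set as complete cell-killing and DMSO as no toxicity.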
ATXN2 expr inh = inhibitors of ATXN2 expression; HEK-293 ATXN2-luciferase reporter, luminescence, 24 h; Potency, µM (highest dose often 57 µM), actives largely listed as inhibitors; hit rate 0.72% among 360,000; AID 1745845; note: nearly all actives have a fitted effect of over 55% in size
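qHTS (up to 57 uM final) was run with 24 h compound exposure of reporter cells at 37 °C. Each well was multiplexed: SteadyGlo luminescence measured ATXN2-luciferase expression after a fluorogenic Gly-Phe-AFC viability readout (25 uM final).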
RORgamma inh = blocks mouse ROR gamma transcriptional activity | P51450 | Drosophila S2 Gal4-RORgamma UAS-luciferase reporter, 20 h | Potency, µM (series often up to 53.6 µM), actives largely listed as inhibitors | hit rate 5.4% among 310,000 | AID 2551; note: nearly all actives have a fitted effect of over 60% in size
Target sequence (P51450 whole entry, looked up, the tested form may be a part): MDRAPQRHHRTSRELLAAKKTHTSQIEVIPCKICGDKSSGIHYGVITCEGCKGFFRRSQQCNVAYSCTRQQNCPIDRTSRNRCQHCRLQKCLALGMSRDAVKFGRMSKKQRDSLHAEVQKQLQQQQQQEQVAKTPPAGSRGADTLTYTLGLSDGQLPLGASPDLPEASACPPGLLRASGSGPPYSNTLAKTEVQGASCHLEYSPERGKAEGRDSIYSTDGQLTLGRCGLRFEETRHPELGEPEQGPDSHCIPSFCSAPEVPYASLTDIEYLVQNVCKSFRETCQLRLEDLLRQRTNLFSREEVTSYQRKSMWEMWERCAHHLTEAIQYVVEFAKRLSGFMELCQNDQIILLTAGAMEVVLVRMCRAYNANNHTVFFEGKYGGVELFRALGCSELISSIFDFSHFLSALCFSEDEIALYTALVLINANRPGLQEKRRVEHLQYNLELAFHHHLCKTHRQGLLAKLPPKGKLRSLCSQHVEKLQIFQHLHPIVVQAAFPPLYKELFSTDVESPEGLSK
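Stably transfected Drosophila Schneider cells are the test system, with ROR gamma fused to Gal4 and luciferase under UAS control; luminescence is read after 20 hr of 700 uM copper sulfate induction at ambient temperature.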
S2 tox = cell viability loss in ATXN counter-screen | Potency, µM (top dose mostly 56.7 µM), hits mostly cytotoxic | hit rate 0.49% among 400,000 | S2 cells (HEK-293 line with an ATXN2-luciferase reporter) viability, CellTiter-Fluor protease fluorescence, 24 h; note: nearly all actives have a fitted effect of over 40% in size
VP16 counter = inhibits Gal4-VP16 luciferase reporter, ROR gamma counter-screen; Potency, µM (top dose mostly 53.6 µM), most hits filed as inhibitors; AID 2546; Drosophila S2 Gal4-VP16 UAS-luciferase, luminescence, 20 h; hit rate 3.5% among 310,000;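 note: Gal4-VP16 expression switched on by copper sulfate through the metallothionein promoter; nearly all actives have a fitted effect of over 50% in size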
TGFb inhibitor = TGF-b pathway inhibition | hit rate 1.2% among 410,000 | AID 588855 | Potency, µM (series often up to 46.1 µM), usual class: inhibitors | HepG2 CAGA-GFP TGF-b/SMAD3 reporter, GFP fluorescence, 18 h; TGF-beta stimulated, 500 pg/mL final; note: nearly all actives have a fitted effect of over 65% in size
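GFP signal (ex488/em500-530) from TGF-beta-stimulated HEPG2 CAGA-GFP cells, 500 pg/mL final, 18 h at 37 degrees C in DMEM plus 1% FBS, normalized to unstimulated and DMSO-stimulated controls.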
A number is an active result; . = inactive; ? = inconclusive; / = not tested or not shown; [ ] = remark or other dose. Calls come from the whole dose curve; as a rule, active = well fitted curve in the direction sought with a large enough effect; inconclusive = small, poorly fitted or top-dose-only effect, or another doubt; inactive = no such curve, though single readings can be large; an effect the other way counts as inactive or inconclusive.

SMILES | HepG2 tox | ATXN2 expr inh | RORgamma inh | S2 tox | VP16 counter | TGFb inhibitor
Cn1c(NC(=O)c2cccc(Cn3cc(Cl)cn3)c2)nc2ccccc21 | . | . | 1.8µM | . | 2.8µM | .
O=C1NC[C@H](CCCCN2C[C@H](Cc3ccccc3)N(Cc3ccccc3)C(=O)C2=O)N(CCC2CCCCC2)C1=O | / | . | / | . | / | /
COc1ccc(NC(=S)NCCc2c[nH]c3ccccc23)c(OC)c1 | . | / | 7.9µM | . | ? | .
O=C(CSc1nnc(CNc2ccc(F)cc2)n1Cc1ccccc1)NCc1ccco1 | . | . | . | . | . | .
O=C(NNC(=O)c1ccco1)c1ccccc1 | . | . | . | . | . | .
CCOC(=O)C(=N/O)/C(C)=N/NC(=O)C(=O)Nc1cc(Cl)ccc1Cl | . | . | 11µM | ? | 22µM | .
COc1ccccc1Cn1c(C)c(C(=O)NCCC#N)sc1=O | . | . | / | . | / | .
Cc1ccc(C)c(Sc2ccc(NC(=O)CCN3C(=O)NC4(CCCC4)C3=O)cc2)c1 | 16µM | ? | / | ? | / | ?
Cc1ccc(C)c(NC(=O)COC(=O)c2ccc(S(=O)(=O)N3CCCC3)cc2)c1 | . | / | / | . | / | .
O=[N+]([O-])c1ccc(NC(=S)N2CCN(c3ccc(F)cc3)CC2)cc1 | . | . | . | . | . | ?
COC(=O)c1ccccc1NC(=S)NC(=O)COc1ccc(C(C)C)cc1 | . | . | 11.2µM | . | ? | .
C/C(=N\NC(=O)c1ccc(Cl)cc1)c1cccc(NC(=O)C(C)C)c1 | . | . | 11µM | . | . | .
O=C(CSc1cccc[n+]1[O-])CSc1cccc[n+]1[O-] | . | . | 4µM | ? | ? | ?
CCOC(=O)c1ccc(NC(=O)c2nc[nH]c2C(=O)N(C)Cc2ccccc2)cc1 | . | . | 10µM | . | ? | .
COc1cc(/C=C/C(=O)c2ccc3c(c2)OCCO3)cc(OC)c1OC | . | ? | ? | ? | ? | ?
COc1cccc(C(NC(C)=O)c2ccc3cccnc3c2O)c1 (configuration not stated) | . | ? | 2.8µM | ? | 5µM | ?
CCCCC1=NN(C(=O)c2ccncc2)C(O)(C(F)(F)F)C1 (configuration not stated) | . | . | . | . | ? | .
Cc1cccc(S(=O)(=O)NC(=O)C2(C)CCN2C(=O)Cc2cccs2)c1 (configuration not stated) | . | . | / | . | / | .
CCOP(=O)(OCC)C(NC(=O)Nc1c(C)cc(C)cc1C)c1ccccc1 (configuration not stated) | . | . | . | . | . | .
C=CCSc1nnc(NC(=O)c2nc(SCC)ncc2Cl)s1 | . | . | 11.2µM | . | ? | .
COc1ccc(C)cc1NC(=O)COC(=O)CCC(=O)c1cccs1 | . | . | / | . | / | .
CCCCc1n[nH]c(=S)n1Cc1ccc(Cl)cc1 | . | . | 4µM | . | 7.1µM | .
O=C(Cc1csc(Nc2nc(=S)[nH]c3ccccc23)n1)NCc1cccc(Cl)c1 | . | . | 6.3µM | ? | ? | .
COc1ccc(Nc2nc3ccccc3nc2NS(=O)(=O)c2ccc(C)cc2)c(OC)c1 | . | . | / | . | / | .
NC(=O)c1ccc(N=Cc2ccc([N+](=O)[O-])s2)cc1 | . | ? | ? | ? | 5.6µM | .
SMILES | HepG2 tox | ATXN2 expr inh | RORgamma inh | S2 tox | VP16 counter | TGFb inhibitor
CC(C)c1ccc(/C=N\NC(=O)c2ccc(Cn3cccn3)o2)cc1 | . | . | . | . | ? | .
NC(Cc1ccc(C(F)(F)F)cc1)c1csc(Nc2ccccn2)n1 (configuration not stated) | . | . | / | ? | / | .
Cc1[nH]n(-c2ccccc2)c(=O)c1/C=N/NC(=O)C(C)C | . | ? | 6.3µM | . | 3.2µM | .
CCN(CC)/[N+]([O-])=N/Oc1ccc([N+](=O)[O-])cc1[N+](=O)[O-] | . | / | / | / | / | .
[C-]#[N+]/C(C#N)=C\c1cc(C(C)(C)C)c(O)c(C(C)(C)C)c1 | / | / | 0.2µM | / | 8.9µM | /
CN(C)C(=O)c1cccc(-c2cnc3c(NC=O)cc(-c4ccccc4N(C)C)cn23)c1 | . | ? | / | . | / | .
CCNCc1nc2cc(Cl)ccc2c(=O)[nH]1 | . | . | 6.3µM | . | 16µM | .
O=C(NCCC1=CCCCC1)C1CC(=O)N(C2CCCCC2)C1 (configuration not stated) | . | . | . | . | . | 2.8µM
COC(=O)C1=NOC2(C=C(Br)C(OC)=C(Br)C2=O)C1 (configuration not stated) | / | / | 1.8µM | / | 2.5µM | /
O=C(Nc1ccc(Cl)c(Cl)c1)N1CCC(c2ccccc2)C1 (configuration not stated) | . | / | / | / | / | ?
CC(=O)Nc1cc(C(=O)N2CCCC(C)C2)cc2ncn(CCc3ccccn3)c12 (configuration not stated) | / | / | / | . | / | /
CCc1nnc(NC(=O)CSc2nnc(COc3ccccc3C)o2)s1 | . | . | 11µM | . | ? | .
COc1ccc(C(=O)Nc2nc3ccccc3[nH]2)cc1S(=O)(=O)N1CCCC1 | . | . | 11µM | . | ? | .
CCn1c(-c2csc(-c3ccc(Cl)cc3)n2)n[nH]c1=S | . | . | 1.3µM | . | ? | .
COc1ccc(NC(=O)C2CCN(S(=O)(=O)c3ccc4[nH]c(=O)ccc4c3)CC2)c(OC)c1 | . | . | / | . | / | .
COc1ccc(C(=O)NNC(=O)c2ccc3ccccc3n2)cc1 | . | 20µM | / | / | / | ?
CC1CCN(C(=S)NC(=O)c2cccc([N+](=O)[O-])c2)CC1 | . | . | 0.71µM | . | 0.63µM | .
O=C(NC(=S)Nc1ccccc1Cl)c1ccco1 | . | . | 12.6µM | . | ? | .
C/C(=N\NC(=S)NC(C)C)c1ccc2c(c1)OCCO2 | . | . | 2µM | . | 4.5µM | ?
COc1ccc(Br)c(C(=O)Nc2nc3ccccc3[nH]2)c1 | . | . | . | . | . | .
C=CCNC(=S)/N=c1/ccccn1CCC | . | . | 5µM | . | ? | ?
CCOC(=O)C(C)NC(=O)c1cc2c(=O)[nH]c3ccc(C)cc3c2s1 (configuration not stated) | . | ? | / | ? | / | .
CCN(Cc1ccccc1)C(=O)c1cc2c(s1)-c1c(C)cccc1OC2 | . | . | / | . | / | ?
CNC(=S)Nc1ccc(-c2nc3ccc(C)cc3s2)cc1 | . | . | 0.56µM | ? | 7.1µM | ?
CCCN(CC(=O)Nc1cc(Cl)cc(Cl)c1)CC(=O)Nc1ccc(F)c(F)c1F | . | ? | ? | ? | 22µM | ?
